KB-V1 cytotox = qHTS assay for MDR1-selective chemotherapeutics: Primary screen using the drug-selected MDR subline cells KB-V1; 400,000 tested, 3.4% active; Potency, µM (series often up to 46.1 µM), usual class: cytotoxic; AID 1347076, 2019; KB-V1 MDR cells viability, CellTiter-Glo, 72 h; further: on the % scale 0 is the no-effect control and ±100 the full control effect; nearly all actives have a fitted effect of over 60% in size
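Following 72 h at 37 degrees C with compound, KB-V1 cell viability was read by CellTiter-Glo luminescence, medium being phenol-red-free DMEM plus 10% FBS; concentration-response parameters came from normalized, curve-fitted qHTS data.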
KB-3-1 tox = qHTS assay for MDR1-selective chemotherapeutics: Primary screen using the parental adenocarcinoma cell KB-3-1; KB-3-1 viability, CellTiter-Glo ATP luminescence, 72 h; Potency, µM (doses to about 46.1 µM), most hits filed as cytotoxic; 400,000 tested, 1.4% active; AID 1347075, 2019; further: on the % scale 0 is the no-effect control and ±100 the full control effect; nearly all actives have a fitted effect of over 60% in size
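72 h, 37 °C compound treatment of KB-3-1 parental cells; CellTiter-Glo added, 10 min, luminescence read. Data corrected against DMSO-only plates and normalized before curve fitting.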
MCF10A rereplic = A quantitative high throughput screen for small molecules that induce DNA re-replication in MCF 10a normal breast cells; MCF 10A DNA re-replication, Hoechst nuclear intensity, 48 h; Potency, µM (series often up to 46.1 µM), without a hit: top-dose activity, positive = re-replication, hits mostly activators; 350,000 tested, 2.9% active; AID 624296, 2012; further: % of control where 0% means no effect; nearly all actives have a fitted effect of over 50% in size
SW480 rerep = A quantitative high throughput screen for small molecules that induce DNA re-replication in SW480 colon adenocarcinoma cells. AID 624297, 2012. SW480 DNA re-replication, Hoechst DNA content imaging, 48 h. 340,000 tested, 1.8% active. Potency, µM (series often up to 46.1 µM), inactives show top-dose re-replication activation, usual class: activators; further: % of control where 0% means no effect; nearly all actives have a fitted effect of over 55% in size
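Image-based read-out: total Hoechst fluorescence of nuclei (405 nm excitation, 500-530 nm emission), with hits raising the fraction of high-intensity nuclei. SW480 colon cells incubated 48 hr with compounds at 37 C.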
HT1080NT lethal = qHTS for induction of synthetic lethality in tumor cells producing 2HG: qHTS for the HT-1080-NT fibrosarcoma cell line; HT-1080-NT fibrosarcoma viability, CellTiter-Glo ATP luminescence, 48 h; Potency, µM (titrated, usually from 46.1 µM), inactives show at the top dose activity, negative = less viability, actives largely listed as cytotoxic; 360,000 tested, 1.6% active;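 further: NT is the 2HG producing partner of a matched IDH1 knockdown line; 0% = DMSO-treated cells and -100% = media-only wells without cells; nearly all actives have a fitted effect of over 55% in size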
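HT-1080-NT fibrosarcoma cells (2HG-overproducing), 750 cells/well in RPMI with 5% FBS, dosed after 2 h and incubated 48 h at 37C. CellTiter-Glo luminescence normalized to DMSO and no-cell wells; concentration-response curves fitted and classed.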
HT1080 IDH1KD tx = qHTS for induction of synthetic lethality in tumor cells producing 2HG: qHTS for the HT-1080-IDH1KD cell line. HT-1080 IDH1 knockdown viability, ATP luminescence, 48 h. AID 686971, 2013. Potency, µM (series often up to 46.1 µM), inactives show top-dose activity, negative = toxicity, hits mostly cytotoxic. 360,000 tested, 2% active;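 further: 0% = DMSO wells and -100% = cell-free medium wells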
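HT-1080-IDH1KD cells (IDH1 knocked down), 750/well in RPMI with 5% FBS, treated with compound 48 h at 37 degrees C. Viability by CellTiter-Glo luminescence, normalised to DMSO and no-cell wells; concentration-response curves classed.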
* hit, by the source's call; i = inactive; u = inconclusive; x = no result shown; [ ] = dose if it differs, or a comment. A selection: hits, their analogues and other compounds. The true share with any hit is near 7.9%. The call rests on the fitted dose curve; in most records, active means well fitted curve in the direction sought with a large enough effect; inconclusive means small, poorly fitted or top-dose-only effect, or another doubt; inactive means no such curve, though single readings can be large; an effect the other way counts as inactive or inconclusive. Potency means the concentration at half of the fitted maximal effect.

SMILES	KB-V1 cytotox	KB-3-1 tox	MCF10A rereplic	SW480 rerep	HT1080NT lethal	HT1080 IDH1KD tx
Oc1ccc(C(=S)N2CCCCC2)cc1Cl	18µM*	i	15%	3%	-3%	-5%
CCc1ccccc1NC(=O)COC(=O)c1c(C)nsc1NC	i	i	3%	u	4.1µM*	-11%
O=[N+]([O-])c1cc(/C=N/Nc2nc3ccccc3[nH]2)c(O)cc1O	i	i	3.3µM*	u	u	7.3µM*
CCOC(=O)c1sc(N2C(=O)c3oc4ccc(F)cc4c(=O)c3C2c2ccc(C)cc2)nc1C (configuration not stated)	i	i	x	x	x	x
Cc1cccc2c(=O)cc(CSCC(=O)Nc3ccc(Cl)cc3)[nH]c12	i	i	x	x	x	x
CCOC(=O)C1CCC(CN(Cc2cccc(Br)c2)S(=O)(=O)c2ccc(C)cc2)CC1 (configuration not stated)	i	i	x	x	x	x
CCSc1nc(-c2ccc(OC)cc2)n(-c2nc3ccccc3s2)n1	12µM*	i	14%	5%	0%	13%
Cc1cc(C)c2c(c1)cc(C)c1nnc(SCC(=O)Nc3ccc(S(=O)(=O)N4CCCCC4)cc3)n12	18µM*	i	-3%	9%	-8%	-16%
Cc1nn(C)c(Cl)c1S(=O)(=O)N1CCC(CO)(CCc2ccccc2)CC1	23µM*	u	17%	-6%	-13%	u
Cc1ccc(CSc2nnc(-c3cccc(S(=O)(=O)N4CCOCC4)c3)n2CC(C)C)cc1	4.6µM*	23µM*	24%	6%	-5%	-17%
CCc1ccccc1NC(=O)CSc1nnc(-c2cc(OC)c(OC)c(OC)c2)o1	i	i	x	x	x	x
C(=NN=C1c2ccccc2-c2ccccc21)c1ccc2c(c1)OCO2	u	i	9%	2%	0%	1%
O=C(NCc1ccco1)c1cnn2c(C(F)F)cc(-c3ccccc3)nc12	i	i	8.2µM*	17%	0%	-2%
COc1cc([C@H]2c3[nH]c4ccccc4c3C[C@H]3C(=O)N4[C@@H](c5cc(OC)c(OC)c(OC)c5)c5[nH]c6ccccc6c5C[C@H]4C(=O)N23)cc(OC)c1OC	i	i	u	u	12µM*	15µM*
Oc1c(CN2CCOCC2)cc(COCc2ccccc2)c2cccnc12	u	u	u	3.7µM*	u	13µM*
CC(=O)N1c2ccccc2Oc2cc3ccccc3cc21	i	i	-1%	13%	-8%	-7%
COc1ccc(-c2noc(CCC(=O)NCCCN3CCN(c4ccccc4F)CC3)n2)cc1	i	i	23%	-8%	-1%	-9%
Cc1ccc(-c2nc3cccnc3o2)cc1NC(=O)COc1ccc(C(C)(C)C)cc1	u	u	18µM*	u	u	u
Nc1nccc(-c2nn(-c3ccc(Cl)cc3)ccc2=O)n1	i	i	1%	-3%	6%	1%
